High-throughput results from PubChem.
KB-V1 MDR tox: qHTS assay for MDR1-selective chemotherapeutics: Primary screen using the drug-selected MDR subline cells KB-V1 | KB-V1 MDR cells viability, CellTiter-Glo, 72 h | Potency, µM (doses to about 46.1 µM), most hits filed as cytotoxic | 3.4% of 400,000 active | AID 1347076, 2019; note: % is set by controls: 0 for no effect and ±100 for the full control effect; nearly all actives have a fitted effect of over 60% in size
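KB-V1, DMEM (no phenol red) + 10% FBS; cpd pin-transferred, titration series; 72 h, 37 degrees C; CellTiter-Glo, luminescence. Data normalized, curve-fit.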
HT1080 IDH1KD tx: qHTS for induction of synthetic lethality in tumor cells producing 2HG: qHTS for the HT-1080-IDH1KD cell line; HT-1080 IDH1 knockdown viability, ATP luminescence, 48 h; Potency, µM (doses to about 46.1 µM), for the others: at the highest dose activity, negative = toxicity, usual class: cytotoxic; 2% of 360,000 active;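 note: 0% = DMSO wells and -100% = cell-free medium wells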
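HT-1080-IDH1KD cells (IDH1 knocked down), 750/well in RPMI with 5% FBS, treated with compound 48 h at 37 degrees C. Viability by CellTiter-Glo luminescence, normalised to DMSO and no-cell wells; concentration-response curves classed.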
KB-3-1 tox: qHTS assay for MDR1-selective chemotherapeutics: Primary screen using the parental adenocarcinoma cell KB-3-1. 1.4% of 400,000 active. AID 1347075, 2019. KB-3-1 viability, CellTiter-Glo ATP luminescence, 72 h. Potency, µM (highest dose often 46.1 µM), usual class: cytotoxic; note: % is set by controls: 0 for no effect and ±100 for the full control effect; nearly all actives have a fitted effect of over 60% in size
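Parental KB-3-1 adenocarcinoma cells in phenol-red-free DMEM with 10% FBS were pin-treated with compounds at several concentrations, incubated 72 h at 37 °C, and viability read by CellTiter-Glo luminescence; concentration-effect curves were fitted after normalization.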
SW480 rereplic: A quantitative high throughput screen for small molecules that induce DNA re-replication in SW480 colon adenocarcinoma cells. SW480 DNA re-replication, Hoechst DNA content imaging, 48 h. Potency, µM (doses to about 46.1 µM), inactives show top-dose re-replication activation, actives largely listed as activators. 1.8% of 340,000 active. AID 624297, 2012; note: % of control where 0% means no effect; nearly all actives have a fitted effect of over 55% in size
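Image-based DNA-content assay: after two days of treatment, nuclei were labelled with the DNA dye Hoechst and imaged, and hits were compounds raising the count of nuclei showing high fluorescence intensity.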
MCF10A rerep: A quantitative high throughput screen for small molecules that induce DNA re-replication in MCF 10a normal breast cells | MCF 10A DNA re-replication, Hoechst nuclear intensity, 48 h | Potency, µM (series often up to 46.1 µM), for the others: top-dose activity, positive = re-replication, actives largely listed as activators | 2.9% of 350,000 active | AID 624296, 2012; note: % of control where 0% means no effect; nearly all actives have a fitted effect of over 50% in size
HT1080NT lethal: qHTS for induction of synthetic lethality in tumor cells producing 2HG: qHTS for the HT-1080-NT fibrosarcoma cell line | Potency, µM (highest dose often 46.1 µM), for inactives: top-dose activity, negative = less viability, most hits filed as cytotoxic | AID 686970, 2013 | HT-1080-NT fibrosarcoma viability, CellTiter-Glo ATP luminescence, 48 h | 1.6% of 360,000 active;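 note: NT is the 2HG producing partner of a matched IDH1 knockdown line; 0% = DMSO-treated cells and -100% = media-only wells without cells; nearly all actives have a fitted effect of over 55% in size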
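Viability by CellTiter-Glo luminescence after 48 h compound exposure at 37C of HT-1080-NT cells (750/well, RPMI, 5% FBS). % activity scaled between DMSO wells and medium-only wells, then curve-fitted and categorized by curve class.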
* = called active by the depositor; [ ] = remark or other dose. Hits are enriched below; roughly 8% of the tested compounds scored in any of these assays. Calls come from the whole dose curve; as a rule, active = well fitted curve in the direction sought with a large enough effect; inconclusive = small, poorly fitted or top-dose-only effect, or another doubt; inactive = no such curve, though single readings can be large; an effect the other way counts as inactive or inconclusive. Potency is the fitted concentration of half-maximal effect.

Screening COC(=O)c1c(NC(=O)/C=C/C(=O)O)sc(C)c1-c1ccc(C(C)C)cc1 returned KB-V1 MDR tox inconclusive, HT1080 IDH1KD tx inconclusive, KB-3-1 tox 21µM*, SW480 rereplic 15µM*, MCF10A rerep 3.3µM* and HT1080NT lethal inconclusive.
`CCCCN(CC)CCNC(=O)c1cc2c(-c3ccc(Cl)cc3)nn(C)c2s1` gave KB-V1 MDR tox 23µM*, HT1080 IDH1KD tx 21µM*, KB-3-1 tox inconclusive, SW480 rereplic inconclusive, MCF10A rerep 18µM* and HT1080NT lethal 21µM*.
`Cc1cc(C)c2c(=O)n(CC(=O)Nc3ccc(Cl)cc3)sc2n1` gave KB-V1 MDR tox inactive, HT1080 IDH1KD tx inconclusive, KB-3-1 tox inactive, SW480 rereplic inconclusive, MCF10A rerep inconclusive and HT1080NT lethal -18%.
CCOc1ccccc1C1CC(=O)NC2=C1C(=O)CCC2 (stereo not drawn) was read as KB-V1 MDR tox inconclusive, HT1080 IDH1KD tx 23µM*, KB-3-1 tox inconclusive, SW480 rereplic 18µM*, MCF10A rerep inconclusive and HT1080NT lethal inconclusive.
For COc1ccc(C(=O)Nc2cccc3c2CCCC3)cc1 the results were KB-V1 MDR tox inactive, HT1080 IDH1KD tx inconclusive, KB-3-1 tox 23µM*, SW480 rereplic inconclusive, MCF10A rerep 13µM* and HT1080NT lethal inconclusive.
Screening O=C1OC(c2ccc(Br)cc2)=N/C1=C\c1ccco1 returned KB-V1 MDR tox inactive, HT1080 IDH1KD tx 27%, KB-3-1 tox inactive, SW480 rereplic -7%, MCF10A rerep -15% and HT1080NT lethal 12%.
For O=C(NCC(c1cccnc1)N1CCN(c2ccccc2)CC1)OCc1ccccc1 (stereo not drawn) the results were KB-V1 MDR tox 2.6µM*, HT1080 IDH1KD tx 3%, KB-3-1 tox inactive, SW480 rereplic -4%, MCF10A rerep 15% and HT1080NT lethal 11%.
For O=C(N/N=C/c1ccc2ncccc2c1)c1ccco1 the results were KB-V1 MDR tox inconclusive, HT1080 IDH1KD tx -20%, KB-3-1 tox inactive, SW480 rereplic -6%, MCF10A rerep 12% and HT1080NT lethal -20%.
For Nc1[nH]c(C(=O)c2ccccc2)c(-c2ccc([N+](=O)[O-])cc2)c1C(=O)NCCc1c[nH]c2ccccc12 the results were KB-V1 MDR tox 23µM*, HT1080 IDH1KD tx inconclusive, KB-3-1 tox inconclusive and HT1080NT lethal inconclusive.
C=CCCCCCCCCC(=O)N1CCN(c2cc3c(cc2F)c(=O)c(C(=O)O)cn3CC)CC1 was read as KB-V1 MDR tox inactive, HT1080 IDH1KD tx 7%, KB-3-1 tox inactive, SW480 rereplic -24%, MCF10A rerep 2% and HT1080NT lethal 2%.
S=C(Nc1ccc(Cl)cc1)NC1CC2CCC(C1)N2Cc1ccccc1 (stereo not drawn) was read as KB-V1 MDR tox inconclusive, HT1080 IDH1KD tx 18µM*, KB-3-1 tox inconclusive, SW480 rereplic 14%, MCF10A rerep inconclusive and HT1080NT lethal inconclusive.
For O=C(Oc1cccc2c(OC(=O)N3CCCC3)cccc12)N1CCCC1 the results were KB-V1 MDR tox inactive, HT1080 IDH1KD tx -2%, KB-3-1 tox inactive, SW480 rereplic -24%, MCF10A rerep inconclusive and HT1080NT lethal -2%.
O=C(O)CNC(=O)c1ccc(OC(F)F)cc1 was read as KB-V1 MDR tox inactive, HT1080 IDH1KD tx -5%[9.24 µM], KB-3-1 tox inactive, SW480 rereplic -8%, MCF10A rerep 26% and HT1080NT lethal 10%.
`O=C(Cn1ncc2c1-c1ccccc1OC2)N1CCN(c2ccccc2F)CC1` gave KB-V1 MDR tox inactive and KB-3-1 tox inactive.
For CS(=O)c1ccccc1-c1nc(-c2ccc([N+](=O)[O-])cc2)no1 (stereo not drawn) the results were KB-V1 MDR tox 8.2µM*, HT1080 IDH1KD tx 13%, KB-3-1 tox inconclusive, SW480 rereplic -6%, MCF10A rerep 3% and HT1080NT lethal 17%.
For Cc1cccc(NC(=O)CSCC(=O)Nc2ccccc2N2CCCCC2)c1 the results were KB-V1 MDR tox 16µM*, HT1080 IDH1KD tx -13%, KB-3-1 tox inconclusive, SW480 rereplic inconclusive, MCF10A rerep 131% and HT1080NT lethal -25%.
`COc1ccc(C(=O)COC(=O)c2cccc(NC(=O)c3ccc(OC)c(OC)c3)c2)cc1` gave KB-V1 MDR tox inactive and KB-3-1 tox inactive.
CC(C)Cn1c(CNC(=O)c2ccccc2)nc2ccccc21 was read as KB-V1 MDR tox inconclusive, HT1080 IDH1KD tx 1%, KB-3-1 tox inactive, SW480 rereplic 2%, MCF10A rerep 0% and HT1080NT lethal -3%.
Screening COc1ccccc1NS(=O)(=O)c1ccc(OC)c([N+](=O)[O-])c1 returned KB-V1 MDR tox inactive, HT1080 IDH1KD tx 5%, KB-3-1 tox inactive, SW480 rereplic 0%, MCF10A rerep 11% and HT1080NT lethal 0%.
O=C(CSc1ccc(Br)cc1)NCC(c1cccs1)N1CCOCC1 (stereo not drawn) was read as KB-V1 MDR tox inconclusive, HT1080 IDH1KD tx -10%, KB-3-1 tox 16µM*, SW480 rereplic 3%, MCF10A rerep 10% and HT1080NT lethal -7%.
For Cc1cc(CCCCCCCCc2cc(C)cc(=O)o2)oc(=O)c1 the results were KB-V1 MDR tox 7.3µM*, HT1080 IDH1KD tx -7%, KB-3-1 tox inactive, SW480 rereplic -8%, MCF10A rerep 1% and HT1080NT lethal 6%.
For COc1ccc(Cn2cc(C(=O)c3ccc(Cl)cc3)c(=O)c3cc4c(cc32)OCO4)cc1 the results were KB-V1 MDR tox inactive and KB-3-1 tox inactive.
Screening Cc1noc(C)c1COc1ccc(CC(=O)NCCc2ccccn2)cc1 returned KB-V1 MDR tox inactive, HT1080 IDH1KD tx 13%, KB-3-1 tox inactive, SW480 rereplic -9%, MCF10A rerep 4% and HT1080NT lethal inconclusive.
